These results are taken from PubChem BioAssay (NCATS).

Records with an inconclusive call do not appear. The source made the active and inactive calls. Unless noted, calls follow the shape of the full dose curve.

Test [1] addresses Bile acid receptor (Homo sapiens) (UniProt Q96RI1). The experiment in a line: qHTS assay for small molecule antagonists of farnesoid X receptor signaling (AID 588526). Also: % is scaled to controls: 0 for no effect and ±100 for the full control effect. The method in brief: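 Concentration-response titrations were fitted to the Hill equation for half-maximal inhibition and maximal response, with data normalised to 50 uM chenodeoxycholic acid and DMSO control wells. Cells: FXR-UAS-bla HEK293T, dialyzed FBS.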

Test [2] deals with Peroxisome proliferator-activated receptor gamma (Homo sapiens) (UniProt P37231). The experiment in a line: qHTS assay for small molecule agonists of peroxisome proliferator-activated receptor gamma signaling (AID 588536; active = well fitted curve in the direction sought with a large enough effect in the signal ratio, with a control signal flat, not every such curve was filed as active; the % refers to the signal ratio;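 also: 0% = DMSO basal wells and 100% = rosiglitazone at 2 µM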). Put shortly:
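This is an agonist-mode beta-lactamase reporter assay in HEK293 PPAR-gamma-UAS-bla cells with 1% charcoal/dextran FBS. Compound titrations ran 16 h at 37 C before CCF4 detection. EC50 and efficacy are Hill fits scaled to 2 uM rosiglitazone (100%) and DMSO basal.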
(qHTS replaces the single test concentration by a dilution series.)

Test [3] concerns the target Vitamin D3 receptor (Homo sapiens) (UniProt P11473). The experiment in a line: qHTS assay for small molecule antagonists of vitamin D receptor signaling (AID 588541).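 Also: receptor activated by calcitriol during compound treatment; series mostly up to about 77 µM; % is scaled to controls: 0 for no effect and ±100 for the full control effect.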 Put shortly:
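VDR-UAS-bla HEK293T cells (2000/well, 2% charcoal-stripped FBS) were treated with titrated compounds plus 1-alpha,25-dihydroxyvitamin D3 (50 nM or 3 nM final) for 16 h at 37 C. CCF4 beta-lactamase fluorescence was read; Hill fits gave IC50.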

The target is the same in test [4]. The test can be described thus: qHTS assay for small molecule agonists of vitamin D receptor signaling (AID 588543).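 Also: 0% = DMSO basal and 100% = reference agonist control.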 Put shortly:
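Measured: β-lactamase reporter activity (CCF4, 405 nm excitation, 460/530 nm emission) in HEK293T VDR-UAS-bla cells after 16 h compound exposure at 37 °C. Normalization against 50 nM 1α,25-dihydroxyvitamin D3 and DMSO; Hill-fit EC50.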

A short description of test [5]: qHTS assay for small molecule agonists of retinoid X receptor alpha signaling (AID 588544).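 As to activation: 0% = DMSO basal wells and 100% = reference agonist.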 To be noted: HEK293T RXRa-UAS-bla, beta-lactamase reporter, 18 h; 530 nm emission.
In test [6] the target is Retinoic acid receptor RXR-alpha (Homo sapiens) (UniProt P19793). Described as above.
For test [7], the target named is Thyroid hormone receptor beta (Homo sapiens) (UniProt P10828). The experiment in a line: qHTS assay for small molecule agonists of thyroid hormone receptor beta signaling (AID 588545).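 Also: 0% = DMSO only and 100% = 10 nM T3.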 Put shortly:
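Efficacy and EC50 values derive from Hill fits of qHTS titration data, normalized to 10 nM T3 and DMSO-only wells. HEK 293 reporter cells were stimulated for 18 hrs at 37 C, with beta-lactamase activity measured by CCF4 fluorescence.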

The nature of test [8]: qHTS assay for small molecule antagonists of retinoid X receptor alpha signaling (AID 588546; active = well fitted inhibition curve with a large enough effect in the signal ratio, with a control signal flat, not every such curve was filed as active; the % refers to the signal ratio;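 also: cells stimulated with 9-cis-retinoic acid as agonist; % is scaled to controls: 0 for no effect and ±100 for the full control effect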). The settings on record: HEK293T RXRa-UAS-bla, beta-lactamase ratio, antagonist mode; measured here: W530 green channel, cytotoxicity proxy. Put shortly: (§1)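 Beta-lactamase reporter inhibition, read as CCF4 fluorescence ratio (ex 405, em 460/530 nm) after 2 h at RT. HEK293T UAS-bla cells, 2500/well, were stimulated with 9-cis-RA at 500 or 100 nM final alongside test compound for 18 h at 37 C.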

The target of test [9] is Retinoic acid receptor RXR-alpha (Homo sapiens) (UniProt P19793). The description is as above. To be noted: HEK293T RXRa-UAS-bla, beta-lactamase ratio, antagonist mode. The method in brief:
as §1

The target of test [10] is Thyroid hormone receptor beta (Homo sapiens) (UniProt P10828). The test can be described thus: qHTS assay for small molecule antagonists of thyroid hormone receptor beta signaling (AID 588547; active = well fitted inhibition curve with a large enough effect in the signal ratio, with a control signal flat, not every such curve was filed as active; the % refers to the signal ratio;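 also: cells stimulated with 0.4 nM T3 agonist during compound exposure; series mostly up to about 77 µM; % is scaled to controls: 0 for no effect and ±100 for the full control effect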). To be noted: TR-UAS-bla HEK293, beta-lactamase ratio, antagonist mode, 18 h. Put shortly: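 TR-UAS-bla GripTite HEK293 cells in 2% charcoal/dextran FBS medium were preincubated 4 h at 37 C, given compound (0.59 nM to 92 uM) plus 0.4 nM T3 (final) for 18 h, then CCF4 for 2 h at RT; Hill fit gave IC50.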

Test [11] has as its target Voltage-gated inwardly rectifying potassium channel KCNH2 (Homo sapiens) (UniProt Q12809). The test can be described thus: qHTS Assay for Small Molecule Inhibitors of the Human hERG Channel Activity (AID 588834; active = well fitted inhibition curve with a large enough effect;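 also: top concentration of the series differs between compounds; % is scaled to controls: 0 for no effect and ±100 for the full control effect; lower thallium flux fluorescence means stronger hERG block; nearly all actives have a fitted effect of over 50% in size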). The method in brief: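 Homogeneous FluxOR thallium flux assay using hERG-expressing U2OS cells (BacMam). Compound treatment about 10 minutes preceded stimulation; reduced fluorescence taken as channel block.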

Test [12] can be described thus: qHTS assay for small molecule agonists of the antioxidant response element (ARE) signaling pathway (AID 651741; active = well fitted activation curve with a large enough effect in the signal ratio; the % refers to the signal ratio; also: potency is read from the fitted curve at half-maximal effect; as to activation: % of control where 0% means no effect). The method in brief: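 Reporter: beta-lactamase under ARE, stably in HepG2. Exposure: 16 h, 37 C, compounds delivered in DMSO by pin tool after 5 h cell preincubation. Readout: FRET substrate fluorescence after 2 h at RT.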
Test [13] can be described thus: qHTS assay for small molecule activators of the p53 signaling pathway (AID 651743; active = well fitted activation curve with a large enough effect in the signal ratio, not every such curve was filed as active; the % refers to the signal ratio; also: series mostly up to about 92 µM; % of control where 0% means no effect). To be noted: HCT-116 p53RE-bla, beta-lactamase FRET ratio, 16 h; stronger effect = higher value. Put shortly: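 Agonist-mode quantitative HTS in HCT-116 cells carrying a p53-response-element beta-lactamase reporter; 16 h compound treatment at 37 C, then FRET substrate loading for 2 h at room temperature and fluorescence read.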

A short description of test [14]: qHTS assay for small molecule activators of the nuclear factor-kappa B (NF-kB) signaling pathway (AID 651749; active = well fitted activation curve with a large enough effect in the signal ratio; the % refers to the signal ratio; also: series mostly up to about 77 µM; % of control where 0% means no effect). To be noted: NF-kB-bla ME-180 cells, beta-lactamase FRET ratio, 16 h; stronger effect = higher value. The method in brief: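 Human ME-180 cervical cells with an NF-kB-bla construct; compounds added via 23 nL pin transfer, DMSO as vehicle; incubation 16 hr. Reporter activity measured by FRET disruption.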

A short description of test [15]: qHTS assay for small molecule antagonists of peroxisome proliferator-activated receptor delta signaling (AID 588535; active = well fitted inhibition curve with a large enough effect in the signal ratio, with a control signal flat, not every such curve was filed as active; the % refers to the signal ratio;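 as to max response: cells co-treated with a PPAR-delta agonist as stimulator during compound exposure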). To be noted: HEK293T PPARd-UAS-bla, beta-lactamase FRET ratio, 18 h; 460 nm channel. The method in brief: (§2)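 Inhibition of PPAR-delta response element-driven beta-lactamase expression is measured in HEK293T cells exposed to a compound titration series for 18 hrs at 37 C. Half-maximal inhibition comes from Hill equation fitting.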

The target in test [16] is Peroxisome proliferator-activated receptor delta (Homo sapiens) (UniProt Q03181). The description is as above. Put shortly: as §2
Test [17] has as its target Peroxisome proliferator-activated receptor gamma (Homo sapiens) (UniProt P37231). The experiment in a line: qHTS assay for small molecule antagonists of peroxisome proliferator-activated receptor gamma signaling (AID 588537; active = well fitted inhibition curve with a large enough effect in the signal ratio, with a control signal flat, not every such curve was filed as active; the % refers to the signal ratio;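 also: reporter cells co-stimulated with 50 nM rosiglitazone agonist during compound treatment; % of control where 0% means no effect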). The method in brief:
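Compounds are tested as concentration series for inhibition of rosiglitazone-driven (50 nM) reporter expression in GeneBLAzer PPAR-gamma-UAS-bla HEK293 cells. After 16 h at 37 C, CCF4 substrate is added for 2 h at room temperature and blue/green fluorescence is measured.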

In test [18] the target is Glucocorticoid receptor (Homo sapiens) (UniProt P04150). The test can be described thus: qHTS assay for small molecule agonists of glucocorticoid receptor signaling (AID 588532; active = well fitted curve in the direction sought with a large enough effect in the signal ratio, with a control signal flat; the % refers to the signal ratio;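 also: 100% = dexamethasone at 0.1 µM and 0% = DMSO only wells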). The settings on record: HeLa MMTV-bla, beta-lactamase ratio, agonist, 18 h; stronger effect = higher value; percent of dexamethasone control, DMSO zero. Put shortly:
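MMTV-bla HeLa, beta-lactamase reporter; medium with 1% charcoal/dextran-stripped FBS; cpds up to 92 uM, 18 h, 37 C; CCF4 readout 460/530 nm; Hill fit → EC50, efficacy vs 0.1 uM dexamethasone = 100%.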

Test [19] shares this target. The test can be described thus: qHTS assay for small molecule antagonists of glucocorticoid receptor signaling (AID 588533; active = well fitted inhibition curve with a large enough effect in the signal ratio, with a control signal flat, not every such curve was filed as active; the % refers to the signal ratio). Put shortly:
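Antagonist-mode qHTS: compound titrations added to GRE-bla HeLa cells, then dexamethasone 2 nM final; 18 h, 37 C. CCF4 FRET fluorescence normalized to dexamethasone and DMSO; IC50 from Hill fit.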

Vitamin D3 receptor (Homo sapiens), sequence (P11473 whole entry, looked up): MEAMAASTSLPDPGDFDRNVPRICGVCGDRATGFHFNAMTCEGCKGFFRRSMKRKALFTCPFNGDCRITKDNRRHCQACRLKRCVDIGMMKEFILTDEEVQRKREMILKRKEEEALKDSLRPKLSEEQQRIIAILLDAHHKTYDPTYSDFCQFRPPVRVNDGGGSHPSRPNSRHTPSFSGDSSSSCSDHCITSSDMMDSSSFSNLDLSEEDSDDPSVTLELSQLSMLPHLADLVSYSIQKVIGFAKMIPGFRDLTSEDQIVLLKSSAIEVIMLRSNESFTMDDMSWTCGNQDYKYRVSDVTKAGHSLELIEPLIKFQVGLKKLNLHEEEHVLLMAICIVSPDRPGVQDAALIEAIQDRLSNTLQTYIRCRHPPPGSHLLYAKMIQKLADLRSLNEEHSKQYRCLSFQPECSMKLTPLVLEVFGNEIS
Thyroid hormone receptor beta (Homo sapiens), sequence (P10828 whole entry, looked up): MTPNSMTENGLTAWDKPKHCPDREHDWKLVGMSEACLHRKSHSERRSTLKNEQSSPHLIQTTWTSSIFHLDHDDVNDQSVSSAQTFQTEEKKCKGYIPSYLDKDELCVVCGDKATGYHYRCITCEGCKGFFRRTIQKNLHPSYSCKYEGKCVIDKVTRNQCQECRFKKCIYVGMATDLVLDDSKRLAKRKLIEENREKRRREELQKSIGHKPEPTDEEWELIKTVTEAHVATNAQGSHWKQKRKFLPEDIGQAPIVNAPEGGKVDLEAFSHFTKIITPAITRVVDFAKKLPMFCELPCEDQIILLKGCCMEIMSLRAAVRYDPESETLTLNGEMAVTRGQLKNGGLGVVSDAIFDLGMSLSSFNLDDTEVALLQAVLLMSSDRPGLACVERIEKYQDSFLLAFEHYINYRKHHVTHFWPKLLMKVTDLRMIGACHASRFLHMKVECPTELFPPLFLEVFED
Retinoic acid receptor RXR-alpha (Homo sapiens), sequence (P19793 whole entry, looked up): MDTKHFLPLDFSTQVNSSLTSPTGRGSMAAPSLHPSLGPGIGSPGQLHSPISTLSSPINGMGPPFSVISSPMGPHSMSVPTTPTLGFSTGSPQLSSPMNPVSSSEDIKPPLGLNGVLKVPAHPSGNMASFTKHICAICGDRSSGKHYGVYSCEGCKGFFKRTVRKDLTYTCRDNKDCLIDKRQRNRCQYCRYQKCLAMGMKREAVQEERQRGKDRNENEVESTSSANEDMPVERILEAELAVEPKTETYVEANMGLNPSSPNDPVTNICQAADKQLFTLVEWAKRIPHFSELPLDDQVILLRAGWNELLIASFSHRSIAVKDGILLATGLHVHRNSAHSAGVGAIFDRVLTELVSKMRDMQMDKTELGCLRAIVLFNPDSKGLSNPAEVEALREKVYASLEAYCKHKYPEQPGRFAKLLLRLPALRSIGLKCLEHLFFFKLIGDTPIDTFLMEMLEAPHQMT
Glucocorticoid receptor (Homo sapiens), sequence (P04150 whole entry, looked up): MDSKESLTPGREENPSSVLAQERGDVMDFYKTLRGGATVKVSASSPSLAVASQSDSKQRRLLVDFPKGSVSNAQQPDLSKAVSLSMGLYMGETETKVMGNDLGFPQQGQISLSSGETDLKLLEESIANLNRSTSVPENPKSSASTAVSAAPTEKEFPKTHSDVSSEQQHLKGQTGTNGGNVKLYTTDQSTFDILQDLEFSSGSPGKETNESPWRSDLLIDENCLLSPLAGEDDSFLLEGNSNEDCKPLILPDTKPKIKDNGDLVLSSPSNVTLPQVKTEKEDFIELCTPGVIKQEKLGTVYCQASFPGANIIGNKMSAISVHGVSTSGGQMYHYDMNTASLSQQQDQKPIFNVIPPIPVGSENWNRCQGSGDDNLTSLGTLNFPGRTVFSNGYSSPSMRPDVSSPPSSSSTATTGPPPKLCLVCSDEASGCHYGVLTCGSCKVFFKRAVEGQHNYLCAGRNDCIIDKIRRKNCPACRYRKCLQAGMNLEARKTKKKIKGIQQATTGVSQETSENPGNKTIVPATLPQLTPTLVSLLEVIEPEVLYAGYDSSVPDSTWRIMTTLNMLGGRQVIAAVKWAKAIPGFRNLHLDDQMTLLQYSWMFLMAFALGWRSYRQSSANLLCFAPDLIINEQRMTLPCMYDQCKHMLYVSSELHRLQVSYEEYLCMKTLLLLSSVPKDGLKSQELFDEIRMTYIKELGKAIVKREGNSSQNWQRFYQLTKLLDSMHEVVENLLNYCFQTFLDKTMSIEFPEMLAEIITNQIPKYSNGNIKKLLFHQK
Voltage-gated inwardly rectifying potassium channel KCNH2 (Homo sapiens), sequence (Q12809 whole entry, looked up): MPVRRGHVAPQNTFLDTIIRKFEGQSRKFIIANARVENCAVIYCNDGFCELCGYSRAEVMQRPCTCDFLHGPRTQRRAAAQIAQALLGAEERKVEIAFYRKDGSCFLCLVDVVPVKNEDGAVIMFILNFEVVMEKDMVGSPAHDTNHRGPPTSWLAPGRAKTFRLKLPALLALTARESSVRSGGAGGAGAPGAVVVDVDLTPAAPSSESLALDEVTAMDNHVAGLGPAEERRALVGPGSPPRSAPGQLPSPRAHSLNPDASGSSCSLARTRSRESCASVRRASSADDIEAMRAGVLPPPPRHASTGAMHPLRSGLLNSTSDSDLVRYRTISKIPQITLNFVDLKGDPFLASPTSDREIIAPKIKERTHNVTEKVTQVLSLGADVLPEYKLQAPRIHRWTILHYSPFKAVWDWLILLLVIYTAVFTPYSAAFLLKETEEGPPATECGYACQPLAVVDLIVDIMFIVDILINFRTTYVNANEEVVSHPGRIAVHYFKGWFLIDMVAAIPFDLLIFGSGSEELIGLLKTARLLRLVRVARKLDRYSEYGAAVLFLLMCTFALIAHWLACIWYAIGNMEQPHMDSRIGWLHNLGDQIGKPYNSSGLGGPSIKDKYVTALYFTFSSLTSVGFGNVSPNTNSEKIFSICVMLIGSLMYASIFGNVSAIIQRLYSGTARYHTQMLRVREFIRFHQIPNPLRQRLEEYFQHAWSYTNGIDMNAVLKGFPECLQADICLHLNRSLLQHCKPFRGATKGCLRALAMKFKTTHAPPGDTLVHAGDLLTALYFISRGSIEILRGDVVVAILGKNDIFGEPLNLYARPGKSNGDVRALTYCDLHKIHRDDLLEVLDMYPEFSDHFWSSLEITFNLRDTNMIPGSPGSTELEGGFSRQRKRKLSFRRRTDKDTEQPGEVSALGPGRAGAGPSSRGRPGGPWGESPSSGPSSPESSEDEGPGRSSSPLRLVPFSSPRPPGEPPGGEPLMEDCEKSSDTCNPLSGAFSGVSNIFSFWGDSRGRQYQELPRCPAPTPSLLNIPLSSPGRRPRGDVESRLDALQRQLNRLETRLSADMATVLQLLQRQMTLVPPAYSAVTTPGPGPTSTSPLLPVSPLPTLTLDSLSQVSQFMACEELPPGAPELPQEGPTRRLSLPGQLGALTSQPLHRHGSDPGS
Bile acid receptor (Homo sapiens), sequence (Q96RI1 whole entry, looked up): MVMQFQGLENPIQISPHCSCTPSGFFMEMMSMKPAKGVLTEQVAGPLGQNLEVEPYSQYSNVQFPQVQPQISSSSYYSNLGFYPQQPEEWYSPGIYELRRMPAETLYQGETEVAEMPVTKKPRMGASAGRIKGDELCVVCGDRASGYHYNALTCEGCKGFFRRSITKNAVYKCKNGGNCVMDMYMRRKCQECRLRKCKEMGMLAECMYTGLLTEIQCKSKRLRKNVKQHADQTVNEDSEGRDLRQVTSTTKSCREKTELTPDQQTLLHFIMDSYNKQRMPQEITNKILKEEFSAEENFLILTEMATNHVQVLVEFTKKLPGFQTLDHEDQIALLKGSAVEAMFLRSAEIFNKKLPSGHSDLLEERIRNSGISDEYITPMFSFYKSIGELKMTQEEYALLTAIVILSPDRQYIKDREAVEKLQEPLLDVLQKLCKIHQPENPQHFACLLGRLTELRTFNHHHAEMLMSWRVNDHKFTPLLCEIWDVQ
Peroxisome proliferator-activated receptor gamma (Homo sapiens), sequence (P37231 whole entry, looked up): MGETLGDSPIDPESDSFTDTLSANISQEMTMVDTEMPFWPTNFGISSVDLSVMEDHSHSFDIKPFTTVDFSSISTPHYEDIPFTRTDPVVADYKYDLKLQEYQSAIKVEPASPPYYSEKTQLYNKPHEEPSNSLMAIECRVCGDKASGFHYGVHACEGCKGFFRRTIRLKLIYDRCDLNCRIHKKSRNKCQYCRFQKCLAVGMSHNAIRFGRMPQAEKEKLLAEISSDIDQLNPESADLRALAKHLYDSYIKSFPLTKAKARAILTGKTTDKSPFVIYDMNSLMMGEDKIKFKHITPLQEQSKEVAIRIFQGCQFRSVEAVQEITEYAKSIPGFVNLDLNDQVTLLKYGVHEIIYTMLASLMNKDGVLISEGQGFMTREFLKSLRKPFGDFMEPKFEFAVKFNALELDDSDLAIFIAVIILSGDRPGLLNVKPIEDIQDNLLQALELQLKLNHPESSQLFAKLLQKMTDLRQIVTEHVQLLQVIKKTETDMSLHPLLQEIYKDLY
Peroxisome proliferator-activated receptor delta (Homo sapiens), sequence (Q03181 whole entry, looked up): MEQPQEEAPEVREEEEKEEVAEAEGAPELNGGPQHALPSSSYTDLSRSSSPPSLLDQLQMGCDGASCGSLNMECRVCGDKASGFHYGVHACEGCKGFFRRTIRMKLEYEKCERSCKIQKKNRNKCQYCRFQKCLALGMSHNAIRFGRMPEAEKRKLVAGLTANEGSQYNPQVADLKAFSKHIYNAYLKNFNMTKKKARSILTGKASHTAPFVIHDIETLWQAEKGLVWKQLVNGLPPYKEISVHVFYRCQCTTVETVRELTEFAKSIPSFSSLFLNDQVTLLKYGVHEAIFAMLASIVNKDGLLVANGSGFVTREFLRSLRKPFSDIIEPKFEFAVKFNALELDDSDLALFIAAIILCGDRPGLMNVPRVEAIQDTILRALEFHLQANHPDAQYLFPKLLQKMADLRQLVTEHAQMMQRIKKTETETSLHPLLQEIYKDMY

For the compound `CC(C)Cc1nccs1`, the compound was classed as inactive in test [1], in test [2], in test [3], in test [4], in test [6] and in test [7]. The max response in test [5] was -0.474%; in test [8] it was -5.6%; in test [9], 12.1% (inactive). In addition, the activity change % (negative = inhibition) in [10] is 0.497% (inactive). Besides, the Potency entry in test [11] and in [12] was “inactive” each time. The values for the activation in [13] and in test [14] were 0.156% (inactive) and 0.674% (inactive), respectively.

Take `O=C(O)c1ccc(Cl)c(Cl)c1`: the compound was called inactive in test [1], in test [2], in test [17], in test [3], in test [6] and in [7]. The max response in test [15] was 20.7%; in test [5] it was 12.9%; in test [8] it was 11.8%; in test [9], 14.6% (inactive). For the same compound, the Potency result in test [16], in test [11] and in test [12] was “inactive” each time. The activity change % (negative = inhibition) in test [10] was 2.03% (inactive). Besides, the activation in test [13] is 3.05% (inactive); in test [14], 0.147% (inactive).

Regarding `O=C(O)c1ccc(CO)o1`, the result in test [1], in test [19], in test [2], in test [4], in test [6] and in test [7] was inactive. The activation in test [18] was -2.95% (inactive); in test [13] it was -2.63% (inactive); in [14], 0.608% (inactive). Also, the max response is -7.5% in test [5], -4.49% in test [8] and -4.1% (inactive) in test [9]. Besides, the activity change % (negative = inhibition) in [10] is -7.49% (inactive). The Potency result in test [11] is “inactive”.

Turning to `CCCCOCCOCCOCCCC`, the outcome in [1], in [19], in [2], in test [17], in [6] and in test [7] was inactive. The activation was 9.2% (inactive) in test [18], -0.253% (inactive) in [13] and 0.513% (inactive) in test [14]. Moreover, the max response in test [5] was -13.3%. The activity change % (negative = inhibition) in test [10] is 3.11% (inactive). Also, the Potency entry in test [11] was “inactive”.

For `CCCCCO`, the outcome in test [1], in test [3], in test [6] and in test [7] was inactive. The activation in [18] is 4.01% (inactive); in [13] it was 0.0408% (inactive); in test [14], -0.261% (inactive). Moreover, the max response in test [15] was -5.82%; in test [5] it was -7.88%; in [8], -5.62%; in [9], 1.09% (inactive). For the same compound, the Potency entry in test [16], in test [11] and in test [12] was “inactive” each time. Further, the activity change % (negative = inhibition) in test [10] is 2.41% (inactive).

On to `NC=O`, for which the compound was classed as inactive in test [1], in test [2], in [3], in [4], in [6] and in [7]. In addition, the values for the max response in [5] and in [8] were 4.7% and -9.34%, respectively. The activity change % (negative = inhibition) in [10] was 21.1% (inactive). For the same compound, the Potency entry in [11] and in test [12] was “inactive” each time. For the same compound, the activation in [14] is -0.435% (inactive).

On to `CCNc1cc(O)ccc1C`, for which the result in [1], in test [3], in test [4], in test [6] and in test [7] was inactive. Also, the max response in test [5] was -5.56%; in [8], -2.01%; in [9], 1.41% (inactive). In addition, in test [10], the activity change % (negative = inhibition) is 14.6% (inactive). The Potency entry in test [11] was “inactive”. Also, in [12], the Potency was 59.6 µM (active). In [13], the activation was -1.04% (inactive).
